Reference: PubChem BioAssay
Values joined by “and” are separate entries in the source; they are usually repeats but may differ in a detail not shown here. Equal values may be shown once. A number with no mark means an inactive call. Entries that show only a call come without a potency. For some of these results: Potency and affinity values are given separately. Active and inactive are the calls of the source. Unless noted, how the calls were made is not given here.

Experiments:
[1] = antimalarial activity against Dd2 strain (AID 2302;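 active means growth inhibition above 50% at the single 2 µM test dose, taken to imply half-maximal potency below 2 µM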); conditions: P. falciparum Dd2 in RBCs, LDH growth readout, 72 h; at 2 µM; stronger effect = higher value
[2] = HepG2 cytotoxicity, primary screen, cytotoxicity control for P. falciparum antimalarial project, cell-based, ATP luminescence (AID 2303;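 active means inhibition above 50%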); conditions: HepG2 viability, 24-48 h, at 10 µM, stronger effect = higher value
[3] = target: L-lactate dehydrogenase (Plasmodium falciparum (isolate CDC / Honduras)) (UniProt Q27743); assay: PfLDH activity inhibition – cell lysate, 3D7 strain, counter-screen for P. falciparum growth inhibition project (AID 2304); conditions: P. falciparum 3D7 crude extract, LDH APAD/NBT absorbance; at 2 µM; stronger effect = higher value
Chain of L-lactate dehydrogenase (Plasmodium falciparum (isolate CDC / Honduras)) (Q27743 whole entry, looked up): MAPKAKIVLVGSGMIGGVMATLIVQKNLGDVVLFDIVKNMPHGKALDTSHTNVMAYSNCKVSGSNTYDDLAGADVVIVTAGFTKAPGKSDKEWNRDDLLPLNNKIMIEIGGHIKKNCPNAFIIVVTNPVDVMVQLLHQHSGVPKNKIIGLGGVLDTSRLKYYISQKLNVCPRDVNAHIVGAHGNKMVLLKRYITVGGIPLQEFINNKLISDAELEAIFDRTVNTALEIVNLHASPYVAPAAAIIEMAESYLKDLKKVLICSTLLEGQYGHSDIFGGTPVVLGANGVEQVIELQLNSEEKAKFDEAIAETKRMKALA

[4] = inhibition of 3D7 malaria parasite growth – strain 3D7 (AID 2306); conditions: P. falciparum 3D7 erythrocytic growth, LDH absorbance, 72 h; at 2 µM; stronger effect = higher value
[5] = target: Calcium-dependent protein kinase 1 (Plasmodium falciparum (isolate 3D7)) (UniProt P62344); assay: PfCDPK1 kinase inhibitors, biochemical, TCAMS library (AID 1159585; cut-off not given, nearly all actives have IC50 up to about 0.98 µM;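 further: inhibitors leave more ATP so luminescence rises with inhibition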); conditions: recombinant PfCDPK1, Kinase-Glo ATP depletion luminescence
Chain of Calcium-dependent protein kinase 1 (Plasmodium falciparum (isolate 3D7)) (P62344 whole entry, looked up): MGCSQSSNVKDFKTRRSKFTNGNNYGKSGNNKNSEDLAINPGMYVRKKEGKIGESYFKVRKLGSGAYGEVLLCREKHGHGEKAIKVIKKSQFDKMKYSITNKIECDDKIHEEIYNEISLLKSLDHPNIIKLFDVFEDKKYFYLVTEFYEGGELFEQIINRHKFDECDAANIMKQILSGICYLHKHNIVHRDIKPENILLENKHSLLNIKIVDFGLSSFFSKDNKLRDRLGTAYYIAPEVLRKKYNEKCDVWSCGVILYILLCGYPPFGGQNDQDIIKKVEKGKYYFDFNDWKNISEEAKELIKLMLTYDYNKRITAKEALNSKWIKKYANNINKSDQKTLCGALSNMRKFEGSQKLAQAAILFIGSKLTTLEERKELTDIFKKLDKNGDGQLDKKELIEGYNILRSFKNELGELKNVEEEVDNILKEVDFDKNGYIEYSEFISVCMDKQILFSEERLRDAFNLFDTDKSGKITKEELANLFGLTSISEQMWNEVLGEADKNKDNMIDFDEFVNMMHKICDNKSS

[6] = target: Plasmodium falciparum protein kinase 6 (PK6, PF3D7_1337100) (UniProt Q8IDW1); assay: PfPK6 kinase inhibitors, biochemical, TCAMS library (AID 1159586); conditions: recombinant PfPK6, Kinase-Glo ATP depletion luminescence
Chain of Plasmodium falciparum protein kinase 6 (PK6, PF3D7_1337100) (Q8IDW1 1-305): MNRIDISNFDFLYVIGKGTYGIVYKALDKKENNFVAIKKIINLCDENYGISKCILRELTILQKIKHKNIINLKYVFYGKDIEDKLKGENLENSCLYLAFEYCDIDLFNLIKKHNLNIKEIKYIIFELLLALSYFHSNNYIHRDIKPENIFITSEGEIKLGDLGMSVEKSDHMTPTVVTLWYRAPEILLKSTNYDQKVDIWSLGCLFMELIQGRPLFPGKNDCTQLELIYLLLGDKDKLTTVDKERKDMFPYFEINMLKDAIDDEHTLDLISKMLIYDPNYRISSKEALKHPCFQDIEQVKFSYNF

[7] = target: Protein kinase 7 (PK7), Plasmodium falciparum 3D7 (PF3D7_0213400) (UniProt Q7YTF7); assay: inhibition of Plasmodium PK7 catalytic activity – biochemical, TCAMS antimalarial set, Kinase-Glo luminescence (AID 1159587); conditions: recombinant PfPK7, Kinase-Glo ATP depletion luminescence
Chain of Protein kinase 7 (PK7), Plasmodium falciparum 3D7 (PF3D7_0213400) (Q7YTF7 1-343): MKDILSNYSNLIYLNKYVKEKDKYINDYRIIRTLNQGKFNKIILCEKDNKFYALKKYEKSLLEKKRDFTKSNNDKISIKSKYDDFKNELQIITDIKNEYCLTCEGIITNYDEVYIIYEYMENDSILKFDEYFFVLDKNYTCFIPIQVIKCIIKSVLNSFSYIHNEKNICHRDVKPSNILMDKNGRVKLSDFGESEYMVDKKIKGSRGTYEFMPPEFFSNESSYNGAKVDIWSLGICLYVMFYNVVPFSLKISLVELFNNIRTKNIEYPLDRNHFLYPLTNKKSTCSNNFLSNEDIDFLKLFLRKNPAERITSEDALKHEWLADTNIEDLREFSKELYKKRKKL

[8] = target: Calcium-dependent protein kinase 4 (Plasmodium falciparum (isolate 3D7)) (UniProt Q8IBS5); assay: PfCDPK4 kinase inhibitors, biochemical, TCAMS library (AID 1159588; cut-off not given, nearly all actives have IC50 up to about 0.91 µM); conditions: recombinant PfCDPK4, Kinase-Glo ATP depletion luminescence
Chain of Calcium-dependent protein kinase 4 (Plasmodium falciparum (isolate 3D7)) (Q8IBS5 whole entry, looked up): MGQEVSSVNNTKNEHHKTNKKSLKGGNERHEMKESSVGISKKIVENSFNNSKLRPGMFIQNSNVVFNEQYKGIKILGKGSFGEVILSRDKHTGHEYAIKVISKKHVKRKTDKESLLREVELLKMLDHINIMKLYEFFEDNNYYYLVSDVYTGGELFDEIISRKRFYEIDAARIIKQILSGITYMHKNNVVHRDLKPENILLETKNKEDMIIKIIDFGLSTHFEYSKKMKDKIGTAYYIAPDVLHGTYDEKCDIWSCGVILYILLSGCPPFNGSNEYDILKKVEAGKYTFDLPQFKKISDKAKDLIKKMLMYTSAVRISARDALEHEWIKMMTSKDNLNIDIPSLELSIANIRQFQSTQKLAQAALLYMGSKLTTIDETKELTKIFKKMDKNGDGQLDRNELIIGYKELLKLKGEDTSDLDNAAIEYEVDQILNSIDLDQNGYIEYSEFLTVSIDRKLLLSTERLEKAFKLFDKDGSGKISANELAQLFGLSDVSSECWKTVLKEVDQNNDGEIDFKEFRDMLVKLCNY

Compound | growth inhibition [1] | inhibition [2] | inhibition [3] | growth inhibition [4] | outcome [5] | outcome [6] | outcome [7] | outcome [8]
CC(CCCCC(=O)Nc1ccc(C(F)(F)F)cc1)NCC(O)c1cccc(Cl)c1 (stereo not drawn) | 92% (active) | 51% (active) | -8% | 99% (active) | inactive | inactive | inactive | inactive
CN1CCC(C(=O)Nc2cccc(-c3ccc(-c4nc5ccc(C(F)(F)F)cc5[nH]4)s3)c2)CC1 | 95% (active) | 29% | 0% | 101% (active) | inactive | inactive | inactive | inactive
O=C(/C=C/c1ccc(Cl)c(Cl)c1)NC1CCN(CCCNC(=O)c2cccc(Cl)c2)CC1 | 28% | 36% | -2% | 100% (active) | inactive | inactive | inactive | inactive
Cc1[nH]c(C)c(-c2ccc(CCc3ccc(N)cc3)cc2)c(=O)c1Cl | 97% (active) | 2% | 5% | 97% (active) | inactive | inactive | inactive | inactive
NC1=NC(c2ccccc2)(c2ccccc2)C(=O)N1CC1CCC1 | 74% (active) | 17% | 3% | 96% (active) | inactive | inactive | inactive | inactive
Cc1cc(=O)c(-c2ccc(Oc3cccc(C(F)(F)F)c3)cc2)c(C)[nH]1 | 95% (active) and 97% (active) | 8% and 14% | -2% and -1% | 96% (active) and 97% (active) | inactive | inactive | inactive | inactive
COc1c(C2CCN(CCCCNC(=O)c3noc(-c4ccc(C#N)cc4)n3)CC2)ccc2c1CCCC2 | -2% | 32% | -1% | 99% (active) | inactive | inactive | inactive | inactive
O=c1cc(NCCCNCc2ccc(Cl)c(Cl)c2)[nH]c2cc(Cl)ccc12 | 51% (active) | 1% | 1% | 95% (active) | inactive | inactive | inactive | inactive
CC(C)Oc1ccc2c(c1)OC(c1ccccc1)(C(F)(F)F)NC2=O (stereo not drawn) | 98% (active) | -6% | -2% | 101% (active) | inactive | inactive | inactive | inactive
CCCCCCN1CCCN(Cc2ccc(C(=O)Nc3ccc(CC)cc3)cc2)CC1 | 50% (active) | 53% (active) | 2% | 97% (active) | inactive | inactive | inactive | inactive
Cc1cc(C2CCN(CCCCNC(=O)c3ccc(NC(=O)c4ccc(Cl)cc4)cc3)CC2)c(C)cc1OCc1cccnc1 | 90% (active) | 39% | 0% | 101% (active) | inactive | inactive | inactive | inactive
